The entries come from a sample that favours hits as a whole.
Pf Dd2 inh: qHTS Primary assay for Inhibitors of Plasmodium falciparum Dd2 growth in vitro. P. falciparum Dd2 growth, SYBR Green, 72 h. Potency, µM (titrated, usually from 28.9 µM), inactives show at the top dose activity, negative = inhibition, most hits filed as inhibitors. 120,000 compounds, 4.3% hits; active = well fitted inhibition curve with a large enough effect;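 also: plate controls were DMSO vehicle for no effect and reference drug for full effect; nearly all actives have a fitted effect of over 65% in size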
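Infected erythrocytes (Dd2, 0.3% parasitemia, 2.5% hematocrit final) are added to compound in RPMI-1640/Albumax II medium, grown 72 h at 37C in low oxygen, then lysed with saponin/Triton-X containing SYBR Green and read by fluorescence.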
* = called active by the depositor; i = inactive; [ ] = dose if it differs, or a comment. Potency is read from the fitted curve at half-maximal effect.

SMILES	Pf Dd2 inh
COc1ccc(CNC(=O)N2CCC(c3noc(-c4cccnc4)n3)C2)cc1 (stereo unspecified)	i[5.79 µM]
Cc1nc(-c2ccccc2)n(Cc2nc(-c3cccc(Cl)c3)oc2C)c(=O)c1CCO	i
COc1ccc([N+](=O)[O-])c(N2CC3CCC(C2)N3CC(F)(F)F)n1	-1%
CCOC(=O)c1c(C)[nH]c(C)c1S(=O)(=O)N(C)CC(=O)Nc1cccc(Cl)c1C	-7%
Cc1ccc(-c2nnc(Nc3cccc(Br)c3)c3ccccc23)cc1S(=O)(=O)N1CCN(C)CC1	7.9µM*
CN1C(=O)CC(C(=O)O)C12CCN(C(=O)C1(c3ccccc3)CC1)CC2 (stereo unspecified)	5%
O=C(Cn1ncc2c3ccccc3n(Cc3ccccc3F)c2c1=O)NCCc1ccc(Cl)cc1	23%
O=C(NCC12CC3CC(CC(C3)C1)C2)c1cc2nc(-c3ccc(Cl)cc3)cc(C(F)(F)F)n2n1	-10%
O=C(Cc1ccsc1)N[C@@H]1COCC[C@@H]1OCc1cscn1	-5%
Cc1nnc2n1CCC(NC(=O)NCCc1ccccc1)CC2 (stereo unspecified)	21%
COCCC1(C(=O)O)CCCN(CCCn2ccnc2C)C1 (stereo unspecified)	4%
COc1cncc(N2CC3(COCC(=O)N(Cc4cccc(OC(F)(F)F)c4)C3)C2)c1	i
Cc1ccccc1Nc1c(-c2ccc(N3CCOCC3)cc2)nc2cccc(C)n12	10µM*
COCCN1C(=O)[C@@H]2C[C@@H](CN2Cc2ccc(C#N)cc2)Oc2ccccc21	-11%[44.1 µM]
CN1CC(=O)N(c2ccccc2F)Cc2c(NCCO)ncnc21	-11%[44.1 µM]
COc1ncccc1-c1nccn2c(C3CN(Cc4c[nH]c5ccccc45)C3)ncc12	3.5µM*
COc1ccccc1CNC(=O)CSc1ncc2c(n1)-c1ccc(Cl)cc1N(Cc1ccccc1)S2(=O)=O	1%
CC(C)OCCCNC(=O)CCCn1c(SCC(=O)c2ccc(F)cc2)nc2c(sc3ccccc32)c1=O	-8%
Cc1cccc(NC(=O)CN2C(=O)NC3(CCC(C)CC3)C2=O)c1C (stereo unspecified)	54%
COCCCn1c(CN(C)CCc2ccccc2)cnc1S(=O)(=O)C1CCCC1	i
O=C1NCCCCCN(C(=O)NCc2ccc(F)cc2)[C@H]2CCCC[C@@H]12	-13%
O=C1OCCCN1CCNc1ccc(-c2nc(-c3ccccc3F)no2)cn1	i
COc1ccc(-c2nn(-c3ccccc3)cc2CN2CCN3CCCC3C2)c(F)c1 (stereo unspecified)	7.1µM*
O=C(CCc1cc2n(n1)CCCNC2)N1CCCN(c2ccncc2)CC1	-1%
CCN(C1CCOCC1)C1CN(C(=O)C2CCOC2)C1 (stereo unspecified)	6%
SMILES	Pf Dd2 inh
COCCN[C@H]1[C@@H]2OC[C@@H](O2)[C@@H](NCc2ccc(-c3ccccc3)cc2)[C@@H]1O	10µM*
CC(=O)C1=C(c2ccc(Cl)cc2)N(C(C)=O)n2c(nnc2C2CCCCC2)S1	1µM*
COc1ccc(CN2C(=O)O[C@@H]3CN(C(=O)NC4CCCCC4)C[C@@H]32)cc1OC	6%
CCOC(=O)C1CCCN(C(=O)c2ccc3c(c2)N(Cc2ccc(Cl)cc2)C(=O)c2ccccc2S3=O)C1 (stereo unspecified)	11µM*
Cc1ncsc1C(=O)N1CCC2(CC1)OC(=O)N(Cc1cccnc1)C2(C)c1ccccc1 (stereo unspecified)	i
COc1ccc(NC(=O)Cn2ccn3nc4c(c3c2=O)CCCC4)cc1OC	-7%
O=C(c1cccs1)N1CCC(O)(c2ccccc2)[C@H](N2CCCC2)C1 (stereo partly specified)	1.4µM*
CC(C)=CCC1(CO)CCCN(Cc2cc(=O)n3cc(C)sc3n2)C1 (stereo unspecified)	-18%
CC(C)(C)C1CCc2c(sc(NC(=O)c3ccco3)c2C(=O)Nc2ccccc2Cl)C1 (stereo unspecified)	56%
COc1ccc(C2CC(=O)N(Cc3ccc(F)cc3)c3ccccc3S2)cc1 (stereo unspecified)	i
CC(=O)N1CCC(N2C[C@@H]3OCC(=O)N(Cc4ccccc4)[C@@H]3C2)CC1	-14%[44.1 µM]
COc1ccc(-c2nc3cc(C)ccn3c2NC(=O)c2ccc(F)cc2)cc1	21%
COc1ccc(-c2nnc(SCC(=O)NC3CCCCC3)nc2-c2ccc(OC)cc2)cc1	39%
COc1ccc(OCc2nc(C(=O)N3CCCC(C(C)(C)O)C3)co2)cc1 (stereo unspecified)	-4%
CCOc1ccc(-c2nnc(SCC(=O)NC(C)CC)nc2-c2ccc(OCC)c(OC)c2)cc1OC (stereo unspecified)	i
Cc1ccc2c(C(=O)Nc3ccc(Cl)nc3)cnn2c1	-14%[44.1 µM]
O=C(Nc1cccc(C(F)(F)F)c1)N[C@H]1CO[C@H]2[C@@H]1OC[C@@H]2n1nnnc1-c1ccc2c(c1)OCO2	i
COCC1CN(C2CCC2)CC12CCN(C(=O)c1ccccn1)CC2 (stereo unspecified)	11%
COc1cccc(C(=O)N2CCC(C(=O)Nc3cccc(Cl)c3)CC2)c1	11%
Cc1ccc(C(=O)N2CCc3nnc([C@@H]4C[C@@H](O)CN4C)n3CC2)cn1	21%
COCCN1C(=O)[C@H]2CN(Cc3cccc(OC(F)(F)F)c3)C[C@H]2C1=O	11%
CS(=O)(=O)N1CCCC1c1noc(CCC(=O)NCC2CC2)n1 (stereo unspecified)	-7%
CCN1CCN(C(=O)c2ccc3c(c2)N(Cc2ccc(Cl)cc2)C(=O)c2ccccc2S3=O)CC1 (stereo unspecified)	0.5µM*
Cn1ncc(N2CCN(CC3(O)CCCNC3)CC2)cc1=O (stereo unspecified)	-3%
FC(F)(F)c1ccc(N2C3CCC2CN(Cc2ccc(-c4ccccc4)cc2)C3)cc1	i
SMILES	Pf Dd2 inh
COc1ccc(N2CC3(C2)CN(c2ccccc2)C(=O)O3)cc1OC	24%[44.1 µM]
CN(CC[C@H]1CN(C(=O)c2ccnc(Cl)c2)CC[C@H]1CC(=O)O)c1ccccc1	i
CC(=O)c1cccc(NC(=O)CCCSc2nc(-c3ccco3)cc(C(F)(F)F)n2)c1	3%
Cc1cccc(-n2ncc(C(=O)N3CCN(Cc4ccccc4)CC3)c2C2CCN(C(=O)OC(C)(C)C)CC2)c1	7.9µM*
O=C(CSc1c2c(nc3cc(Cl)ccc13)CCCC2)N1CCN(c2ccccc2)CC1	11µM*
O=C(c1cn[nH]c1)N1CCC(c2nc(CCOCC3CCOCC3)no2)C1 (stereo unspecified)	7%
COc1cccc(CN2CCOC[C@H](Oc3ccc(C(F)(F)F)cc3)C2)c1	-23%[44.1 µM]
CC(C)C[C@@H]1N[C@H](C(=O)NC2CCC2)Cc2c[nH]c3cccc1c23	-16%[44.1 µM]
O=C1NC(=NC2CCCCC2)C2(CCN(Cc3ccccc3)C2)N1c1cc(F)cc(F)c1 (stereo unspecified)	1.8µM*
Cc1c(C)n(Cc2ccccc2)c2ccc(C(=O)NCc3ccco3)cc12	7.1µM*
COc1ccc(C)cc1Nc1c2c(nc3ccccc13)CCC2	13µM*
COCc1nc(C2CCN(C(=O)c3ccnn3C)C2)no1 (stereo unspecified)	-3%

Source: PubChem BioAssay (National Center for Advancing Translational Sciences (NCATS))
